Drawing on ChEMBL document CHEMBL4296183, “CO-ADD screening of NIH NCI Natural Product Set III” (2020), this text covers Inhibition for 25 molecules.

The subject of one test is Staphylococcus aureus. The test is described as follows: Antibacterial activity against Staphylococcus aureus MRSA ATCC 43300 (CO-ADD:GP_020); MIC in CAMBH media using NBS plates, by Resazurin F(560/590). As to conditions: Concentration 20 uM, ASSAY_TEST Inhibition of Bacterial Growth, detection method Resazurin, Fluorescence (ex560/em590), MEDIA CAMHB, plate type 384well, CORNING #3640, time 18 hr. The class given is functional. For orientation: Alamar Blue is a resazurin reagent that responds to reducing activity.

In the next test the test system is Acinetobacter baumannii. The test is described as follows: Antibacterial activity against Acinetobacter baumannii ATCC 19606 (CO-ADD:GN_034); MIC in CAMBH media using NBS plates, by Resazurin F(560/590). As to conditions: Concentration 20 uM, ASSAY_TEST Inhibition of Bacterial Growth, detection method Resazurin, Fluorescence (ex560/em590), MEDIA CAMHB, plate type 384well, CORNING #3640, time 18 hr. The class given is functional.

A further test has as its system Escherichia coli. The test is described as follows: Antibacterial activity against Escherichia coli ATCC 25922 (CO-ADD:GN_001); MIC in CAMBH media using NBS plates, by Resazurin F(560/590). It is filed as functional. As to conditions: Concentration 20 uM, ASSAY_TEST Inhibition of Bacterial Growth, detection method Resazurin, Fluorescence (ex560/em590), MEDIA CAMHB, plate type 384well, CORNING #3640, time 18 hr.

Another test concerns Klebsiella pneumoniae. As to conditions: Concentration 20 uM; ASSAY_TEST Inhibition of Bacterial Growth; detection method Absorption (OD600); MEDIA CAMHB; plate type 384well; NBS; CORNING #3640; time 18 hr.
The next test has as its system Candida albicans. As to conditions: 20 µM.
Another test deals with Cryptococcus neoformans. As to conditions: Concentration 20 uM; ASSAY_TEST Inhibition of Fungal Growth; detection method Resazurin; Absorption (OD600-OD570); plate type 384well; NBS; CORNING #3640.

For part of these data: Entries with a potency or affinity are not part of this list.

By Inhibition is commonly meant the change of the read-out against control, counted positive when it falls. For the molecule `CN1CCc2cc3c(cc2C(=O)Cc2ccc4c(c2C1)OCO4)OCO3.Cl` [PROTOPINE HYDROCHLORIDE], the Inhibition with Staphylococcus aureus was 14.82%; in the test with Acinetobacter baumannii, -4.7%; in the test on Escherichia coli, 3%; in the test with Klebsiella pneumoniae, 4.34%; with Candida albicans it was -1.7%; in the test with Cryptococcus neoformans, -6.39%.
Take `CC(C)CC1NC(=O)C(C(C)C)NC(=O)CC(C)COC(=O)C(CC(C)C)N(C)C(=O)C(C(C)C)NC(=O)C(C(C)C)OC1=O` (stereo not given): the Inhibition in the test with Staphylococcus aureus is -2.11%; with Acinetobacter baumannii, 3.02%; in the test with Escherichia coli, 6.85%; in the test on Klebsiella pneumoniae, 6.52%; with Candida albicans, -1.26%; in the test with Cryptococcus neoformans, -9.65%.
On to `COc1c2c(cc3c1[C@@H]1Oc4c(ccc(O)c4CC=C(C)C)[C@@H]1CO3)OC(C)(C)C=C2`, for which the Inhibition was -1.33% with Staphylococcus aureus; -12.04% in the test with Acinetobacter baumannii; 1.21% in the test on Escherichia coli; -0.46% in the test on Klebsiella pneumoniae; 5.57% in the test with Candida albicans; -11.6% in the test on Cryptococcus neoformans.
As to `COc1ccc(C2CC(=O)c3c(O)cc(OC4OC(CO)C(O)C(O)C4OC4OC(C)C(O)C(O)C4O)cc3O2)cc1O` (stereo not given), the Inhibition in the test with Staphylococcus aureus was 15.96%; with Acinetobacter baumannii, -4.03%; in the test on Escherichia coli it was 5.81%; in the test on Klebsiella pneumoniae, 1.79%; with Candida albicans it was -1.53%; in the test on Cryptococcus neoformans, -13%.
Take `COC(=O)C1C(O)CCC2CN3CCc4c([nH]c5ccccc45)C3CC21` (stereo not given): the Inhibition in the test with Staphylococcus aureus was 7.76%; with Acinetobacter baumannii, -5.08%; in the test on Escherichia coli it was 5.27%; with Klebsiella pneumoniae, 13.74%; with Candida albicans, 1.54%; with Cryptococcus neoformans, -9.85%.
For `O=c1oc2c(O)c(O)cc3c(=O)oc4c(O)c(O)cc1c4c23` [ELLAGIC ACID], the Inhibition is -17.94% in the test on Staphylococcus aureus; -6.11% with Acinetobacter baumannii; 7.74% with Escherichia coli; 25.12% in the test with Klebsiella pneumoniae; 8.04% in the test on Candida albicans; -7.36% with Cryptococcus neoformans.
Turning to `COc1ccc2c(c1OC)C(=O)O[C@@H]2[C@H]1c2c(cc3c(c2OC)OCO3)CCN1C` [NOSCAPINE], the Inhibition with Staphylococcus aureus was 1.91%; with Acinetobacter baumannii it was -5.12%; in the test with Escherichia coli, 1.19%; with Klebsiella pneumoniae, -0.26%; in the test on Candida albicans it was -0.41%; in the test on Cryptococcus neoformans it was -6.69%.
On to `COc1cc(C)c2c(c1C=O)Oc1c(c(C)c(O)c3c1C(O)OC3=O)OC2=O` (stereo not given) [STICTIC ACID], for which the Inhibition was 1.81% with Staphylococcus aureus; -4.46% in the test on Acinetobacter baumannii; 10.36% with Escherichia coli; -0.81% with Klebsiella pneumoniae; -4.28% in the test on Candida albicans; -12.08% with Cryptococcus neoformans.
Regarding `COc1c(O)cc2oc3cc(O)c(CC=C(C)C)c(O)c3c(=O)c2c1CC=C(C)C` [MANGOSTIN], the Inhibition in the test on Staphylococcus aureus is -10.76%; with Acinetobacter baumannii, -19.44%; with Escherichia coli, -3.06%; in the test on Klebsiella pneumoniae it was -4.57%; in the test with Candida albicans, -6.96%; with Cryptococcus neoformans, -8.44%.
Turning to `COc1c2occc2c(OC)c2c(=O)cc(C)oc12` [KHELLIN], the Inhibition in the test on Staphylococcus aureus was 20.27%; in the test with Acinetobacter baumannii, -0.82%; in the test on Escherichia coli it was 5.11%; in the test with Klebsiella pneumoniae, 15.74%; in the test with Candida albicans, -0.57%; with Cryptococcus neoformans, -6.58%.
With `COc1cc([C@@H]2c3cc4c(cc3[C@@H](OC3OC5CO[C@@H](c6cccs6)OC5C(O)C3O)[C@H]3COC(=O)[C@H]23)OCO4)cc(OC)c1O` (stereo not given in full), the Inhibition with Staphylococcus aureus is 7.05%; in the test with Acinetobacter baumannii it was -1.54%; with Escherichia coli it was 1.68%; in the test on Klebsiella pneumoniae it was -0.01%; with Candida albicans it was 0.54%; in the test on Cryptococcus neoformans, -9.1%.
`CCCCCC[C@H]([C@H](C)O)n1cnc2c(N)ncnc21.Cl`: the Inhibition in the test with Staphylococcus aureus is 18.32%; with Acinetobacter baumannii, -17.98%; in the test on Escherichia coli, 7.31%; with Klebsiella pneumoniae, -3.55%; in the test with Candida albicans, -0.37%; in the test on Cryptococcus neoformans it was -9.44%.
Regarding `CCCCCCCCCCCCCCCCCCOCC(O)CO` (stereo not given) [BATILOL], the Inhibition in the test on Staphylococcus aureus is 16.14%; in the test on Acinetobacter baumannii, -8.86%; in the test with Escherichia coli it was 0.06%; in the test on Klebsiella pneumoniae, 2.79%; with Candida albicans, -1.81%; with Cryptococcus neoformans it was 0.87%.
`CCC1NC(=O)C(NC(=O)c2ncccc2O)C(C)OC(=O)C(c2ccccc2)NC(=O)C2CC(=O)CCN2C(=O)C(Cc2ccccc2)N(C)C(=O)C2CCCN2C1=O` (stereo not given): the Inhibition in the test on Staphylococcus aureus was 3.19%; in the test on Acinetobacter baumannii it was -3.49%; with Escherichia coli it was 1.18%; in the test on Klebsiella pneumoniae, 4.35%; with Candida albicans, -3.25%; with Cryptococcus neoformans it was -7.49%.
For `C=C1C(=O)OC2CC(C)C3(O)CCC(=O)C3(C)CC12` (stereo not given), the Inhibition in the test on Staphylococcus aureus was 18.37%; in the test on Acinetobacter baumannii, -10.29%; in the test with Escherichia coli, 9.08%; in the test on Klebsiella pneumoniae, 2.56%; in the test on Candida albicans, 2.8%; in the test with Cryptococcus neoformans, -16.95%.
On to `Cc1cc2nc3[nH]c(=O)[nH]c(=O)c3nc2cc1C` [LUMICHROME], for which the Inhibition is 0.69% with Staphylococcus aureus; -0.84% with Acinetobacter baumannii; 3.58% in the test on Escherichia coli; 12.48% with Klebsiella pneumoniae; 0.84% in the test with Candida albicans; -5.45% in the test on Cryptococcus neoformans.
In the case of `CC1(C)CC23C4COC(=O)C2CCC1C3CC4=O` (stereo not given), the Inhibition in the test on Staphylococcus aureus is 5.56%; with Acinetobacter baumannii, -5.6%; with Escherichia coli, -0.76%; in the test on Klebsiella pneumoniae, -5.19%; with Candida albicans, 0.59%; in the test on Cryptococcus neoformans, -8.62%.
For the molecule `C/C=C/c1cc2c(c(=O)o1)C(=O)[C@@H](O)[C@H](C)O2`, the Inhibition is -0.66% with Staphylococcus aureus; -9.6% in the test on Acinetobacter baumannii; 14.21% in the test on Escherichia coli; -6.98% with Klebsiella pneumoniae; 1.1% in the test on Candida albicans; -12.06% in the test with Cryptococcus neoformans.
As to `CC(C)c1ccc2c(c1)CC[C@H]1[C@](C)(C(=O)O)CCC[C@]21C` [DEHYDROABIETIC ACID], the Inhibition with Staphylococcus aureus was 11.51%; in the test with Acinetobacter baumannii, -10.79%; in the test with Escherichia coli, 7.61%; with Klebsiella pneumoniae, -3.77%; in the test on Candida albicans it was 14%; in the test with Cryptococcus neoformans, -14.06%.
Consider `CC(C)=CCc1c2c(c3occ(-c4ccc(O)c(O)c4)c(=O)c3c1O)C=CC(C)(C)O2` [POMIFERIN], for which the Inhibition in the test with Staphylococcus aureus is 6.8%; with Acinetobacter baumannii, 23.27%; with Escherichia coli it was 0.91%; in the test with Klebsiella pneumoniae it was 26.31%; in the test on Candida albicans it was -6.81%; in the test on Cryptococcus neoformans, -8.85%.
As to `CC(=O)C1CCCC(=O)/C=C/C(=O)O1` (stereo not given), the Inhibition in the test with Staphylococcus aureus is -2.82%; in the test on Acinetobacter baumannii, -9.57%; in the test with Escherichia coli, -0.06%; in the test with Klebsiella pneumoniae it was -0.08%; with Candida albicans, 6.81%; in the test with Cryptococcus neoformans, -5.33%.
As for `CC1(C)C(=O)N2c3ccccc3C3(CC(N4C(=O)c5ccccc5C4=O)C(=O)O3)C2N1C(=O)OCc1ccccc1` (stereo not given), the Inhibition in the test with Staphylococcus aureus is -7.98%; with Acinetobacter baumannii, -16.59%; with Escherichia coli, 1.59%; in the test with Klebsiella pneumoniae, -2.04%; in the test on Candida albicans, 1.22%; in the test on Cryptococcus neoformans, -12.3%.
For `CCCCCCCCCCCCCCCC(=O)O[C@@H]1[C@@H](C)[C@@]2(O)[C@@H](C=C(CO)C[C@]3(O)C(=O)C(C)=C[C@@H]23)[C@H]2[C@]1(OC(C)=O)[C@]2(C)CO`, the Inhibition with Staphylococcus aureus is 18.67%; in the test on Acinetobacter baumannii, -9.19%; in the test on Escherichia coli it was 2.92%; with Klebsiella pneumoniae, 11.05%; with Candida albicans, -4.72%; with Cryptococcus neoformans, -11.83%.
With `COC(=O)NC1C(C)OC(OC2C/C=C(/C)C3C=CC4C(OC5CC(OC6CCC(OC7CC(O)C(OC8CCC(O)C(C)O8)C(C)O7)C(C)O6)C(OC(C)=O)C(C)O5)C(C)CC(C)C4C3(C)/C(O)=C3/C(=O)OC4(CC(C=O)=CC(O)C4/C=C\2C)C3=O)CC1(C)[N+](=O)[O-]` (stereo not given), the Inhibition in the test on Staphylococcus aureus is -21.61%; with Acinetobacter baumannii, -13.61%; with Escherichia coli, 6.38%; with Klebsiella pneumoniae it was 4.04%; in the test on Candida albicans, 4.81%; in the test on Cryptococcus neoformans, -14.96%.
Take `O=C(O)CCCCCCC[C@@H](O)[C@@H](O)CCCCCCO`: the Inhibition with Staphylococcus aureus was 20.06%; in the test on Acinetobacter baumannii, -9.87%; in the test with Escherichia coli, 9.65%; in the test on Klebsiella pneumoniae it was 0.28%; with Candida albicans it was 1.24%; in the test on Cryptococcus neoformans it was -6.7%.
